# Screens as filed in PubChem BioAssay.
# A selection: hits, their analogues and other compounds. The true share with any hit is near 3.8%.
# HSF1 inhib = HSF1 inhibition. activity change, negative = inhibition, % at 7.5 µM (by protocol). actives 0.77% (n = 300,000). AID 2098. NIH3T3-HGL HSE-luciferase, MG132-induced, luminescence 8 h; active compounds read low;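 active = more than half of replicate wells show activity change below -50%, luminescence cut by over half; inconclusive = some wells, but at most half, below -50%; inactive = no replicate well below -50%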;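 also: luciferase reports HSF-1 transcriptional activity via heat shock element; 0% = median of DMSO wells and -100% = zero luminescence signal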
# HSF-1 act = increases HSF-1 driven luciferase reporter signal; NIH3T3-HGL HSF-1 luciferase reporter, MG132, 8 h; 100% = twice DMSO control signal; activation, % at 9 µM; actives 1.7% (n = 300,000);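 active = mean replicate activation of at least 50% with a set share of replicates each reaching 50%; inconclusive = only one of those two conditions met; inactive = mean below 50% and too few replicates reaching it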;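 also: 0% = median of the neutral control wells and 100% = twice that signal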
# Wnt act = Wnt/beta-catenin pathway activation; Wnt/beta-catenin reporter cell assay, activator, plate reader; activation, % at 9.35 µM; actives 1.2% (n = 300,000); in the data active = activation above about 30%, passing the limit was not always enough; inconclusive = no clear call, values can overlap the other calls;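 also: 0% = neutral control wells and 100% = positive control wells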
# esBAF inh = SWI/SNF esBAF complex inhibition. mouse ES cells, Bmi1-luciferase knock-in reporter, 24 h; 100% = twice the neutral-well signal. reporter increase, % at 12.5 µM. actives 2% (n = 350,000). AID 602393; in the data active = activation above about 40%; inconclusive = no clear call, values can overlap the other calls;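 also: 0% = median of the plate's neutral control wells and 100% = double that signal; a rise in the Bmi1 reporter signal indicates esBAF inhibition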
# MITF TRPM1 HTS = increases MITF-driven TRPM1 promoter luciferase signal; SK-MEL-5 TRPM1-promoter luciferase, 24 h; % of positive control, neutral wells = 0; activation, % at 12.5 µM; actives 0.75% (n = 300,000);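 active = mean activation of at least 80% with every replicate also reaching 80%; inconclusive = mean reaches 80% but some replicate falls short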;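 also: 0% = neutral control wells and 100% = parthenolide positive control wells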
# * hit, by the source's call; ? = inconclusive; . = not tested or not shown.
SMILES,HSF1 inhib,HSF-1 act,Wnt act,esBAF inh,MITF TRPM1 HTS
COc1cc(/C=C/C(=O)NC(C)C2CC3CCC2C3)cc(OC)c1OC (stereo unspecified),-88*,-91,-1,-14,-7
Oc1csc(Cc2nc(-c3ccc(-c4ccccc4)cc3)cs2)n1,-15,-10,.,34,5
O=C(CNC(=O)c1ccccc1)OCC(=O)N1N=C(c2ccc(Cl)cc2)CC1c1ccco1 (stereo unspecified),-4,-23,41*,.,4
NC(=O)c1c(NC(=O)Cc2ccccc2)sc2c1CCN(Cc1ccccc1)C2,35,62*,-4,7,7
CCOC(=O)c1sc(-c2ccc(OC)cc2)cc1N,17,46,.,76*,99*
C=CCNC(=O)c1c(C(F)(F)F)nn(C)c1Cl,-54*,-64,-4,.,4
c1ccc(-c2nc(-c3ccco3)cs2)nc1,32,36,3,34,91*
CC(=O)Oc1ccc(C(=O)Nc2ccc(C3(C#N)CCCC3)cc2)cc1,-8,-29,15,51*,.
C[C@H](CO)N1C[C@H](C)[C@@H](CN(C)C(=O)CCCN(C)C)OCCCC[C@H](C)Oc2ccc(NC(=O)Nc3ccccc3)cc2C1=O,.,.,.,0,.
Cc1ccc(S(=O)(=O)Nc2c(O)ccc3ccccc23)cc1,-3,12,.,.,.
C[C@@H]1CN([C@H](C)CO)C(=O)Cc2cc(NC(=O)Nc3cccc4ccccc34)ccc2O[C@H]1CN(C)S(=O)(=O)c1ccc(Cl)cc1,.,.,.,0,.
N/C(=N\OC(=O)c1cc(Br)ccc1Cl)c1cccnc1,9,14,0,.,16
CN(C)c1ccc(-c2ccc3c(=O)c4ccccc4n(C)c3c2)cn1,8,-2,36*,49*,27
CCCNC(=O)C[C@H]1CC[C@@H]2[C@H](COC[C@@H](O)CN2CC2CCCCC2)O1,.,.,.,9,.
Cc1ccc2c(COC(=O)c3n[nH]c4ccccc34)cc(=O)oc2c1,46,76*,.,69*,.
c1ccc2cc(OCc3nc4ccccc4[nH]3)ccc2c1,31,43,.,51*,21
Cc1ccn(CC(=O)NC2CC(C)(C)Cc3c2cnn3-c2ccc(F)cc2)n1 (stereo unspecified),6,2,-2,42*,61
C[C@@H]1CN([C@H](C)CO)C(=O)c2cccc(NC(=O)C3CCCCC3)c2O[C@H]1CN(C)S(=O)(=O)c1ccccc1,.,.,.,0,.
Cc1cc(C)n2c(Br)c(CSc3nc4ccccc4s3)nc2n1,3,-13,.,48*,71
CCCC(=O)N1CCN(c2nc3ccc(CC)cc3s2)CC1,1,5,13,24,61
O=C(NCc1ccccc1)c1c[nH]c2cc3c(cc2c1=O)OCCO3,-5,12,24,51*,39
N#CCc1nn(-c2ccccc2)c2ncnc(N)c12,-60*,-69,0,.,-7
CC=Cc1ccc2n(c1=O)C[C@H]1[C@H](CO)[C@@H](C(=O)NCC)[C@@H]2N1Cc1cccc(Cl)c1 (mixture of isomers),.,.,.,8,.
Cc1ccc(C(=O)NNC(=S)NC(=O)c2ccco2)cc1,-38,-31,-1,.,-1
Cc1cccc(OCCCn2c(=O)sc3ccccc32)c1,39,33,.,54*,61
SMILES,HSF1 inhib,HSF-1 act,Wnt act,esBAF inh,MITF TRPM1 HTS
Cc1ccc(/C(C#N)=C\c2ccc(N3CCOCC3)o2)cc1,58,76*,-11,17,46
O=C(Oc1coc(CSc2ncccn2)cc1=O)c1ccc(Br)o1,-1,-18,-1,.,-13
CN1CCN(c2ccc(NC(=O)c3ccc(-c4ccccc4F)o3)cc2)CC1,.,.,49*,-23,27
CO[C@@H]1CN(C)C(=O)c2cc(NS(=O)(=O)c3cn(C)cn3)ccc2OC[C@@H](C)N(Cc2cccc(F)c2)C[C@@H]1C,.,.,.,-1,.
C[C@H]1CN([C@@H](C)CO)C(=O)Cc2cc(NS(=O)(=O)c3cccs3)ccc2O[C@H]1CN(C)C,.,.,.,3,.
C[C@H](CO)N1C[C@H](C)[C@H](CN(C)Cc2ccccc2O)OCc2cn(nn2)CCCC1=O,.,.,.,-5,.
C/C=C/c1cnc2c(c1)C(=O)N([C@H](C)CO)C[C@@H](C)[C@@H](CN(C)Cc1cncnc1)O2,.,.,.,-5,.
CO[C@H]1CN(C)C(=O)c2cc(NS(C)(=O)=O)ccc2OC[C@@H](C)N(C(=O)C2CCCC2)C[C@@H]1C,.,.,.,-2,.
CCCCn1c(S(=O)(=O)O)nc2ccccc21,-2,-9,-6,6,.
CCCN1C[C@H](C)[C@@H](OC)CN(C)C(=O)c2cc(NC(=O)Nc3ccccc3F)ccc2OC[C@H]1C,.,.,.,-4,.
CCn1nnnc1SCC(=O)Nc1ccc2c(c1)OCCO2,12,25,43*,.,37
CCOC(=O)Cc1csc(NC(=O)NC2(C(F)(F)F)Oc3cc(Cl)c(Cl)cc3O2)n1,-57*,-66,-3,-16,-13
COc1ccccc1N1CCN(c2cc(N3CCCC3)nc(C)n2)CC1,-40,-41,.,1,11
CC(NS(=O)(=O)c1ccc(Br)cc1)C(=O)NCc1ccco1 (stereo unspecified),11,17,-3,.,-6
Cc1ccc(N2C(=O)[C@@H]3Cc4ccccc4CN3C2=O)cc1,.,.,14,55*,42
COc1ccc(C#Cc2cnc3c(c2)C(=O)N([C@H](C)CO)C[C@H](C)[C@@H](CN(C)C(=O)c2ccccc2F)O3)cc1,.,.,.,0,.
CSc1ccccc1OCc1cc(C(=O)N2CCN(c3ncccn3)CC2)no1,3,14,1,38,30
CCCC(C(=O)NC(C)(C)C)N(C(=O)c1snc(C(N)=O)c1N)c1ccc2c(c1)OCCO2 (stereo unspecified),-74*,-76,-3,-13,-19
O=C(Nc1ccc(NC(=O)c2cccc([N+](=O)[O-])c2)cc1)c1cccc([N+](=O)[O-])c1,2,-7,6,6,.
CN1CCN(C(=O)C[C@H]2CC[C@H]3[C@@H](COC[C@H](O)CN3Cc3ccc(Oc4ccccc4)cc3)O2)CC1,.,.,.,-8,.
CN(C)/C=C1\C(=O)N(c2ccc([N+](=O)[O-])cc2)N=C1c1ccccc1,28,22,.,53*,36
